# Assay results from PMC7862700, “An all-to-all approach to the identification of sequence-specific readers for epigenetic DNA modifications on cytosine”.
# Legend:
# Experiment in all cases: DAPPL (digital affinity profiling via proximity ligation, sequencing); 10 mM Tris-HCl pH 7.5, 50 mM NaCl, 1 mM DTT, 4% glycerol, room temperature, 30 min; GST-TFs on glutathione beads, 16-mer random dsDNA library, 0.1% formaldehyde crosslink after washing; high values mean tight binding
# Settings in all cases: protein: recombinant; tags: N-terminal GST; dsDNA, one strand shown
# ETV1 = ETV1 (Homo sapiens, UniProt P50549 1-477)
# ETV1, sequence (P50549 whole entry, the tested form may be a part): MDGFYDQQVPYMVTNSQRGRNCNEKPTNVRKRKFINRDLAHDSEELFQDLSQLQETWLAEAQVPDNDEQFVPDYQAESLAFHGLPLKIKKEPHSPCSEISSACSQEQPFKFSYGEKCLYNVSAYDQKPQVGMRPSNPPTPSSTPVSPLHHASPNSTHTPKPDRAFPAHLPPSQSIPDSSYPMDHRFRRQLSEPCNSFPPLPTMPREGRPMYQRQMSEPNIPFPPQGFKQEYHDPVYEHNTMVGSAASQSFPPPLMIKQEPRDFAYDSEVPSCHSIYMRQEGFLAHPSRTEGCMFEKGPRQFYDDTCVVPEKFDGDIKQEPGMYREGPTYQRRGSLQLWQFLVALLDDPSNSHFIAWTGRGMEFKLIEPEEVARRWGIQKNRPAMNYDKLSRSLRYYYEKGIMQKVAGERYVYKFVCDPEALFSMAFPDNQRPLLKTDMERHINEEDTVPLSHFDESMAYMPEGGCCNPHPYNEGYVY
# In short: (§1)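 Beads coated with glutathione captured GST-fused human transcription factors that had been expressed in yeast, and the factors were then given DNA barcodes and pooled with a tag-only sample. The pools were incubated with 200 nmole of a random double-stranded 16-mer DNA library in Tris/NaCl/DTT/glycerol buffer for 30 min at room temperature, washed, crosslinked with 0.1% formaldehyde and proximity-ligated with BsaI/T4 ligase at 37 °C for 1 h. PCR amplification and Illumina NextSeq500 sequencing came last. Binding signal is each hexamer's read frequency for a factor divided by its frequency for the tag-only sample.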
# ERF = target: T1, ERF (Homo sapiens, UniProt P50548 1-548)
# T1 sequence: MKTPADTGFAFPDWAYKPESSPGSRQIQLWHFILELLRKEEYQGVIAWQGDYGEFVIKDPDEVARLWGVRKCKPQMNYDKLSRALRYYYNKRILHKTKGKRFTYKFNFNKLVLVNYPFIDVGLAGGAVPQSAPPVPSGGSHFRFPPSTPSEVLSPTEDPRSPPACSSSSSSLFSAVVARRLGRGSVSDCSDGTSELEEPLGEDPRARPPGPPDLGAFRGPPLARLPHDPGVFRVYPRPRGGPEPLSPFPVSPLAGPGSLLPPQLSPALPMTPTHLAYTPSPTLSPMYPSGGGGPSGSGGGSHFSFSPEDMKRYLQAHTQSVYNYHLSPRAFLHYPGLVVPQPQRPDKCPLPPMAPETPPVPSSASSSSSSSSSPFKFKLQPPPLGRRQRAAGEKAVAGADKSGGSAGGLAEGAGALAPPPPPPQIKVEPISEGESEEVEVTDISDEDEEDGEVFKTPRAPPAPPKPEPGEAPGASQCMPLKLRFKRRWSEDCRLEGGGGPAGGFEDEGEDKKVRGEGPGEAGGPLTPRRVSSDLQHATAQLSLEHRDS
# In short: as §1
# ETV3L = target: T2, ETV3L (Homo sapiens, UniProt Q6ZN32 1-361)
# T2 sequence: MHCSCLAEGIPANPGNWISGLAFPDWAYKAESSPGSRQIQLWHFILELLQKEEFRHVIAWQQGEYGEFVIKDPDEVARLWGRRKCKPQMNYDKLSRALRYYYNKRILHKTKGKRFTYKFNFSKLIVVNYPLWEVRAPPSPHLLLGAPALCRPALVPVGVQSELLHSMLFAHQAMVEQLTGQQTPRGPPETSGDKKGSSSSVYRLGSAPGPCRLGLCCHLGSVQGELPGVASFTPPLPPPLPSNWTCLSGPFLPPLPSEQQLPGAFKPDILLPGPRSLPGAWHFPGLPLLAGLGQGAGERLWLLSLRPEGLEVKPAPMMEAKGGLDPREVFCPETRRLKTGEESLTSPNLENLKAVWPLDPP
# In short: as §1
# ETS2 = target: T3, ETS2 (Homo sapiens, UniProt P15036 1-469)
# T3 sequence: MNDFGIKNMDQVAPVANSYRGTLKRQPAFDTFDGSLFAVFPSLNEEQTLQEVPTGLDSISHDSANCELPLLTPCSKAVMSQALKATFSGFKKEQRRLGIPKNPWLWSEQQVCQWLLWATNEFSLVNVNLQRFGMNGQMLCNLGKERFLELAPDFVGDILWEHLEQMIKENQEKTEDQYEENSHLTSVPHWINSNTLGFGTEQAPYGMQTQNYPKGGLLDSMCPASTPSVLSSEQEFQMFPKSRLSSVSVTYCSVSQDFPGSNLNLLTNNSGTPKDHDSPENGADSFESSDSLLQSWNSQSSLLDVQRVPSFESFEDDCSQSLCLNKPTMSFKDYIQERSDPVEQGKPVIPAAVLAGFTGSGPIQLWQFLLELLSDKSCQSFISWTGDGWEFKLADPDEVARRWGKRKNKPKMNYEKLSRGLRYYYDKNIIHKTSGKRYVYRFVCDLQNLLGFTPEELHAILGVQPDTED
# In short: as §1
# SPDEF = target: T4, SPDEF (Homo sapiens, UniProt O95238 1-335)
# T4 sequence: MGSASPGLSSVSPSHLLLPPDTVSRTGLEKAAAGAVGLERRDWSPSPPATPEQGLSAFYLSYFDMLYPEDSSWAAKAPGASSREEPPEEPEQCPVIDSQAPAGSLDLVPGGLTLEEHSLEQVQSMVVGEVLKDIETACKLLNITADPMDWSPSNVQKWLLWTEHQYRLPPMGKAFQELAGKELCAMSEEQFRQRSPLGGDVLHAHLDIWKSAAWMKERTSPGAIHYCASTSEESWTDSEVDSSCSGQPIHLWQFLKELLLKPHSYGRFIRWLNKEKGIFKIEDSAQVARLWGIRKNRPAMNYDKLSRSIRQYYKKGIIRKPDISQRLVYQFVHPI
# In short: as §1
# ETV7 = target: T5, ETV7 (Homo sapiens, UniProt Q9Y603 1-341)
# T5 sequence: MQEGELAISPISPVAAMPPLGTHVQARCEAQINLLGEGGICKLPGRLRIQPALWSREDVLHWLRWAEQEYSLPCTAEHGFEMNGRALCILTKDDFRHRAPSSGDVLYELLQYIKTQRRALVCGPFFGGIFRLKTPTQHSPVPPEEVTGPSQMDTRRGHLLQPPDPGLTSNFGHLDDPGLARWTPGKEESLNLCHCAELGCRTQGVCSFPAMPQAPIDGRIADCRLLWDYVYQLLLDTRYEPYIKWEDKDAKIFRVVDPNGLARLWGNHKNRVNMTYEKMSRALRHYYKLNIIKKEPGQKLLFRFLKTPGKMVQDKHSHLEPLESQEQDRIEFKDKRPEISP
# In short: as §1
# ELF5 = target: T6, ELF5 (Homo sapiens, UniProt Q9UKW6-2 1-255)
# T6 sequence: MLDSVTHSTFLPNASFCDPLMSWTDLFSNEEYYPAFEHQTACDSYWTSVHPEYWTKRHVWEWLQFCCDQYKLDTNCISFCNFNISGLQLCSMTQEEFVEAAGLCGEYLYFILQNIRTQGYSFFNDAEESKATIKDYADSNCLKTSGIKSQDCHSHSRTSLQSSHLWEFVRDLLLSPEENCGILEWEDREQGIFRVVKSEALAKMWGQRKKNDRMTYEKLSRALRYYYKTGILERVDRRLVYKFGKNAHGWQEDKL
# In short: as §1
# ETV3 = target: T7, ETV3 (Homo sapiens, UniProt P41162-2 1-143)
# T7 sequence: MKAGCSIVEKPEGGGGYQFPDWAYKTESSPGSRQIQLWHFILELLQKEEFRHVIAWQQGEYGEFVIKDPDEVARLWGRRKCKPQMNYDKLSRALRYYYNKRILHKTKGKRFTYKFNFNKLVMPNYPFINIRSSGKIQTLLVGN
# In short: as §1
# ETV6 = ETV6 (Homo sapiens, UniProt P41212 1-452)
# ETV6, sequence (P41212 whole entry): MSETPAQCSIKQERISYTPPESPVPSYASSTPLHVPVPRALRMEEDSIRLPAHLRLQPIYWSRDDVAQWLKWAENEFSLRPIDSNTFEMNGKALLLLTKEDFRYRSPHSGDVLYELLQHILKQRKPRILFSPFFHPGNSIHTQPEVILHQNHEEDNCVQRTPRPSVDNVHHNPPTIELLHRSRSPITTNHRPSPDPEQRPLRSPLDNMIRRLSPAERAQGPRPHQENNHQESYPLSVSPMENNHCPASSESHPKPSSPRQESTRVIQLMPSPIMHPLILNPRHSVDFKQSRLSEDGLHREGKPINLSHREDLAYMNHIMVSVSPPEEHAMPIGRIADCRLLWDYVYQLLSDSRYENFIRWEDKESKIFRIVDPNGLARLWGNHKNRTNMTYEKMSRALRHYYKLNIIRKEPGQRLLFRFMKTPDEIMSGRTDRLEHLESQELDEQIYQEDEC
# In short: as §1
sequence,measurement,setting,value
ACGCTT,binding signal,ETV1,"1.39 fold enrichment (6-mer frequency, TF over GST control)"
same,binding signal,ERF,"1.5 fold enrichment (6-mer frequency, TF over GST control)"
same,binding signal,ETV3L,"1.35 fold enrichment (6-mer frequency, TF over GST control)"
same,binding signal,ETS2,"1.42 fold enrichment (6-mer frequency, TF over GST control)"
same,binding signal,SPDEF,"1.39 fold enrichment (6-mer frequency, TF over GST control)"
same,binding signal,ETV7,"1.52 fold enrichment (6-mer frequency, TF over GST control)"
same,binding signal,ELF5,"1.22 fold enrichment (6-mer frequency, TF over GST control)"
same,binding signal,ETV3,"1.4 fold enrichment (6-mer frequency, TF over GST control)"
same,binding signal,ETV6,"1.45 fold enrichment (6-mer frequency, TF over GST control)"
